± gives the standard deviation.
Columns and labels:
[1] = tested on: MILI (PIWIL2) piRISC loaded with L1MC piRNA (26 nt); assay: pre-steady-state target cleavage rate (min^-1); guide: L1MC piRNA 5'p-UAACUAAAUACUAUGCAAGCUGUAGG; higher = faster piRNA-guided slicing of the target;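 also: 1 nM active piRISC with 0.1 nM target library at 33 °C single turnover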
Summary of the method: (§1)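 The pre-steady-state cleavage rate was calculated from a burst-and-steady-state fit. Data came from Cleave-'n-Seq, in which […] transcribed, DNA-blocked target RNA library was mixed with 1 nM active affinity-purified piRISC carrying one synthetic guide, with or without 500 nM GTSF1 partner protein, in HEPES–potassium acetate buffer at 33 °C for 0–8 or 0–960 min. Uncleaved targets were sequenced and normalised to depth and to weakly complementary targets, three trials were pooled, and k3 was capped at 0.0001 min^-1.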

[2] = tested on: EfPiwi piRISC loaded with L1MC piRNA (26 nt); assay: pre-steady-state target cleavage rate (min^-1); auxiliary factor: 500 nM Ephydatia muelleri Gtsf1; guide: L1MC piRNA 5'p-UAACUAAAUACUAUGCAAGCUGUAGG; MIWI and MILI are mouse PIWI proteins and EfPiwi is from a freshwater sponge; tags in brackets are library labels; higher = faster piRNA-guided slicing of the target
Summary of the method: as §1

[3] = auxiliary factor: 500 nM mouse GTSF1
[4] = auxiliary factor: none (no GTSF1)

| Sequence | pre-steady-state target cleavage rate [1, 3] | pre-steady-state target cleavage rate [1, 4] | pre-steady-state target cleavage rate [2] |
| --- | --- | --- | --- |
| UCCUCCUACAGCUUGCUUAGUAAUUAGUUA | 0.24 ± 0.015 | 0.00424 ± 0.0021 | 0.0113 ± 0.0049 |
| UCCUCCUACAGCUUGCAUAGUAUUUAAGUUA | 0.214 ± 0.022 | 0.00686 ± 0.0024 | 0.00943 ± 0.0038 |
| UCCUCCUCCAGCUUGCAUAGUAUUUAGUUA | 0.265 ± 0.019 | 0.00605 ± 0.0026 | 0.194 ± 0.056 |
| UCCUGGUACAGCUGGCAUAGUAUUUAGUUA | 0.199 ± 0.022 | 0.0121 ± 0.0031 | 0.0113 ± 0.0038 |
| UCCUGGAACAGCUUGCAUAGUACUUUAGUUA | 0.168 ± 0.015 | 0.00486 ± 0.0022 | 0.00922 ± 0.0033 |
| UCCUCCUACUCCUUGCAUAGUAUUUAGUUA | 0.261 ± 0.021 | 0.0087 ± 0.0018 | 0.165 ± 0.046 |
| UCCUGCAACAGCUUGCAUACUAUUUAGUUA | 0.083 ± 0.011 | 0.00386 ± 0.002 | 0.0112 ± 0.0029 |
| UCCUCCUUCAGGUUGCAUAGUAUUUAGUUA | 0.239 ± 0.013 | 0.0102 ± 0.002 | 0.0528 ± 0.012 |
| UCCUCCUUACAGCUUGCAUAGUAUUUAGUUA | 0.301 ± 0.014 | 0.011 ± 0.0028 | 0.117 ± 0.03 |
| UCCUGGAUUAGCUUGCAUAGUAUUUAGUUA | 0.232 ± 0.016 | 0.00961 ± 0.0024 | 0.0447 ± 0.011 |
| UCCUGCUAAGCUUGCAUAGUAUUUAGUUA | 0.182 ± 0.018 | 0.00403 ± 0.0019 | 0.00771 ± 0.0024 |
| UCCUGGAUGAGCUUCGCAUAGUAUUUAGUUA | 0.258 ± 0.02 | 0.00539 ± 0.0022 | 0.0219 ± 0.0059 |
| UCCUGGAUCAGCAUGCAUAGUAUUUAGAAA | 0.126 ± 0.018 | 0.0038 ± 0.0026 | 0.00356 ± 0.0021 |
| UCCUGGAACAGCUCGCAUAGUAUUUAGUUA | 0.256 ± 0.012 | 0.00773 ± 0.0031 | 0.0171 ± 0.0048 |
| UCCUGGAACAGCUUGCAUUGUAUUUAGUAA | 0.17 ± 0.02 | 0.00563 ± 0.0025 | 0.00646 ± 0.0024 |
| UCCUGCCUACAGCUUGCAUAGUAUUUAGUUA | 0.342 ± 0.022 | 0.0113 ± 0.0037 | 0.0909 ± 0.021 |
| UCCUCCUACAGCUUGGAUAGUAUUUAGUAA | 0.208 ± 0.02 | 0.00459 ± 0.0023 | 0.00895 ± 0.0035 |
| UCCUGCUUCUGCUUGCAUAGUAUUUAGUUA | 0.199 ± 0.016 | 0.00864 ± 0.0018 | 0.0112 ± 0.0038 |
| UCCUCCUAGAGCUUGCAUAGUAUUUAGUAA | 0.201 ± 0.021 | 0.00313 ± 0.0024 | 0.00608 ± 0.0021 |
| UCCUCCUACAGCUAGCAUAGUAUUAAGUUA | 0.205 ± 0.019 | 0.0038 ± 0.0018 | 0.00633 ± 0.0029 |
